According to PubChem BioAssay AID2590 (National Center for Advancing Translational Sciences (NCATS), 2010):
Several values for one entry are separate records, joined by “and”; a condition that tells them apart may be missing. Equal entries are not always repeated. Records with an inconclusive call do not appear. Activity calls are given as the source filed them. Calls follow the shape of the dose curve; as a rule, active = well fitted curve in the direction sought with a large enough effect; inconclusive = small, poorly fitted or top-dose-only effect, or another doubt; inactive = no such curve, though single readings can be large or run the other way.

target: Lysosomal acid glucosylceramidase (Homo sapiens) (UniProt P04062); assay: qHTS Assay for Inhibitors and Activators of N370S glucocerebrosidase as a Potential Chaperone Treatment of Gaucher Disease: Primary Screen Confirmation; settings: N370S glucocerebrosidase enzyme activity, fluorogenic substrate; series mostly up to 54 µM; activity change, negative = inhibition: at the top concentration;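 as to activity change, negative = inhibition: 0% = enzyme with DMSO and -100% = no enzyme basal signal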
Sequence (P04062 whole entry N409S): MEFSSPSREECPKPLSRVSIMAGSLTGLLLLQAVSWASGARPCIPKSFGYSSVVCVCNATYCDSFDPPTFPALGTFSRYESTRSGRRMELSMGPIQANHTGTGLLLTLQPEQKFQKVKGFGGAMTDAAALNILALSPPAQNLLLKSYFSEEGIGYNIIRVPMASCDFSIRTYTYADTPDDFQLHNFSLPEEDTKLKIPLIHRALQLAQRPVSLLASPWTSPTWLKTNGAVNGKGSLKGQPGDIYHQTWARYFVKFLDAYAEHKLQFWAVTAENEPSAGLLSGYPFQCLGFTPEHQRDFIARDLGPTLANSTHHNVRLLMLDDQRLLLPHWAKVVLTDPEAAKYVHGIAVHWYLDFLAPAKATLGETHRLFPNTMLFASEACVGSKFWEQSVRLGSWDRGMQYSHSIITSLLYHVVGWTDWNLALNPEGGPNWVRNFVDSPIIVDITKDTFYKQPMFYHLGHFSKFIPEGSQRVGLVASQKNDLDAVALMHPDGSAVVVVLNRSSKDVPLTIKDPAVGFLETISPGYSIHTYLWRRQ
Excerpt: NIH Chemical Genomics Center [NCGC]
NIH Molecular Libraries Probe Production Centers Network [MLPCN]
Assay Submitter (PI): Wei Zheng
Glucocerebrosidase (GC) catalyzes the hydrolysis of beta-glucocerebroside to glucose and ceramide in lysosomes. Mutations in the glucocerebrosidase gene result in Gaucher disease, an autosomal recessive lysosomal storage disorder. Many of the mutations encountered in patients with Gaucher disease are missense alterations that may cause misfolding, decreased stability and/or mistrafficking of this lysosomal protein. […] These inhibitors include iminosugar analogs and three non-iminosugar inhibitors identified from a previous HTS of 62,000 compounds with the wild type recombinant enzyme. However, the enhancement of enzyme activity by the chaperone action of an enzyme inhibitor must be balanced against the direct inhibition of the enzyme. An enzyme activator could also function as a chaperone by binding to the enzyme and helping to correct its misfolding and mistrafficking. While activators for GC have not yet been identified, they may have better therapeutic potential than inhibitors. Therefore the discovery and development of chemical activators may provide a new strategy for the chaperone therapy.
We have optimized a new assay using N370S mutant GC derived from the spleen of a Gaucher patient. […] In addition, the MLPCN compound library has expanded, which increases the chance of finding new and better probes.
NCGC Assay Protocol Summary:
This is a fluorogenic enzyme assay with 4-methylumbelliferyl-beta-D-glucopyranoside as the substrate and N370S glucocerebrosidase from human spleen homogenate as the enzyme preparation. Upon the hydrolysis of this fluorogenic substrate, the resulting product, […] which can be detected by a standard fluorescence plate reader. Data were normalized to the controls for basal activity (without enzyme) and 100% activity (with enzyme). The AC50 values were determined from concentration-response data modeled with the standard Hill equation.
Assay buffer: 50 mM citric acid (titrated with potassium phosphate to pH 5.0), 100 mM potassium chloride, 10 mM sodium chloride, 1 mM magnesium chloride, 0.01% Tween-20.
1536-well assay protocol:
(1) Add 2 ul/well of spleen homogenate (27 ug final)
(2) Add 23 nL compounds in DMSO solution. The final titration was 0.5 nM to 58 uM.
(3) Add 2 ul of substrate (1 mM final)
(4) Incubate at 37C for 40 min.
(5) Add 2 ul stop solution (1M NaOH and 1M Glycine mixture, pH 10)
(6) Detect the assay plate in a ViewLux plate reader (PerkinElmer) with Ex=365 nm and Em=440nm.
Keywords: Glucocerebrosidase, beta-glucosidase, Gaucher Disease, pharmacological chaperone, chaperone therapy, high throughput screening, glucocerebrosidase inhibitor, MLSMR, MLSCN, NIH Roadmap, qHTS and NCGC
Potency is read from the fitted curve at half-maximal effect.

Row | Compound | Potency | activity change, negative = inhibition
1 | Cc1cc(C)cc(S(=O)(=O)N2CCN(c3nc(-c4cccs4)nc4ccccc34)CC2)c1 | 1.03 µM (active) | –
2 | CN(CCO)c1nc(-c2cccs2)nc2ccccc12 | – | -23.1% (inactive)
3 | COc1cccc(CN(C)c2nc(-c3cccs3)nc3ccccc23)c1 | 2.01 µM (active) | –
4 | Cc1ccc(S(=O)(=O)N2CCN(c3nc(-c4cnccn4)nc4ccccc34)CC2)cc1 | – | -29.6% (inactive)
5 | O=S(=O)(c1ccc2ncccc2c1)N1CCN(c2nc(-c3cccs3)nc3ccccc23)CC1 | 0.8 µM (active) | –
6 | Cc1ccc(S(=O)(=O)N2CCN(c3nc(-c4ccc(C)s4)nc4ccccc34)CC2)cc1 | 3.26 µM (active) | –
7 | COc1cccc(S(=O)(=O)N2CCN(c3nc(-c4cccs4)nc4ccccc34)CC2)c1 | 0.819 µM (active) | –
8 | NCCCNc1ccc(Br)cn1 | – | -9.9% (inactive)
9 | CCOc1ccc(S(=O)(=O)N2CCN(c3nc(-c4ccccc4)nc4ccccc34)CC2)cc1 | 4.11 µM (active) | –
10 | O=S(=O)(c1ccccc1)N1CCN(c2nccc(-c3cccs3)n2)CC1 | – | -3.77% (inactive)
11 | COc1ccc(S(=O)(=O)N2CCN(c3nc(-c4cccs4)nc4ccccc34)CC2)cc1 | 0.819 µM (active) | –
12 | COc1ccccc1NC(=O)COc1ccccc1C(=O)Nc1ccccc1 | – | 10.7% (inactive)
13 | O=S(=O)(c1ccc(F)cc1)N1CCN(c2nc(-c3cccs3)nc3cc(Cl)ccc23)CC1 | – | -13.8% (inactive)
14 | Cc1cc2[nH]c(=O)c(=O)[nH]c2cc1S(=O)(=O)N1CCN(c2cccc(C(F)(F)F)c2)CC1 | 5.17 µM (active) | –
15 | CS(=O)(=O)N1CCN(c2nc(-c3cccs3)nc3ccccc23)CC1 | 11.4 µM (active) | –
16 | Cc1csc(NC(=O)CN2C(=O)c3ccccc3S2(=O)=O)n1 | – | -18.1% (inactive)
17 | O=S(=O)(/C=C/c1ccccc1)N1CCN(c2nc(-c3ccccc3)nc3ccccc23)CC1 | 11.6 µM (active) | –
18 | Cc1ccc2nc(-c3ccc(SCC(=O)N4CCc5ccccc54)nc3)[nH]c2c1 | 10 µM (active) | –
19 | Cc1ccccc1S(=O)(=O)N1CCN(c2nc(-c3cccs3)nc3ccccc23)CC1 | 2.53 µM (active) | –
20 | S=C(NCCCc1cnc[nH]1)NCCCN(Cc1ccccc1)c1ccc(Br)cn1 | 5.79 µM (active) | –

Row | Compound | Potency | activity change, negative = inhibition
21 | CCC(=O)OCCNc1nc(-c2ccccc2)nc2ccccc12 | 16 µM (active) | –
22 | NC(=NCCCCCCN=C(N)/N=C(\N)Nc1ccc(Cl)cc1)/N=C(\N)Nc1ccc(Cl)cc1 | 11.6 µM (active) and 18.3 µM (active) and 16.3 µM (active) | –
23 | COC(=O)c1nc(N2CCN(S(=O)(=O)c3ccc(C)cc3)CC2)c2ccccc2n1 | 16.3 µM (active) | –
24 | Cc1ccc(S(=O)(=O)N2CCN(c3nc(-c4cccs4)nc4cccnc34)CC2)cc1 | 2.53 µM (active) | –
25 | Cc1ccc(S(=O)(=O)N2CCN(c3nc(-c4ccco4)nc4ccccc34)CC2)cc1 | 1.01 µM (active) | –
26 | Cc1cc(Cl)nc(NC(=O)Nc2cccc(Cl)c2)n1 | – | 20.8% (inactive)
27 | N#Cc1ccc(S(=O)(=O)N2CCN(c3nc(-c4cccs4)nc4ccccc34)CC2)cc1 | 2.01 µM (active) | –
28 | Cc1ccc(S(=O)(=O)N2CCN(c3nc(-c4ncco4)nc4ccccc34)CC2)cc1 | 9.02 µM (active) | –
29 | O=S(=O)(c1ccc(Cl)cc1)N1CCN(c2nc(Nc3cc(Cl)ccc3O)nc3ccccc23)CC1 | 2.59 µM (active) | –
30 | S=C(NCCCc1cnc[nH]1)NCCCN(Cc1ccc(Cl)cc1)c1ccc(Br)cc1 | 1.13 µM (active) | –
31 | O=S(=O)(c1cccc(F)c1)N1CCN(c2nc(-c3cccs3)nc3ccccc23)CC1 | 1.01 µM (active) | –
32 | S=C(NCCCc1cnc[nH]1)NCCCN(CCc1ccccc1)c1ccc(Br)cn1 | 2.25 µM (active) | –
33 | Cc1cc(C)cc(N(CC(=O)Nc2ccc(C(F)(F)F)cc2)S(=O)(=O)c2c(C)[nH]c(=O)[nH]c2=O)c1 | 2.59 µM (active) | –
34 | CCN1CCN(C(=O)CCN(CC(C)C)c2nc(-c3cccs3)nc3ccccc23)CC1 | 20.2 µM (active) | –
35 | O=C(c1ccc2c(c1)OCCO2)N1CCN(c2nc(-c3cccs3)nc3ccccc23)CC1 | 3.66 µM (active) | –
36 | O=S(=O)(c1ccsc1)N1CCN(c2nc(-c3cccs3)nc3ccccc23)CC1 | 1.03 µM (active) | –
37 | O=[N+]([O-])c1ccccc1S(=O)(=O)N1CCN(c2nc(-c3cccs3)nc3ccccc23)CC1 | 0.73 µM (active) | –
38 | Oc1ccccc1Nc1nc(NCC2CCCO2)c2ccccc2n1 (stereo not given) | – | -38.7% (inactive)
39 | CCCCNC(=S)NCCCN(Cc1ccc(Cl)c(Cl)c1)c1ccc(Br)cn1 | – | -6.05% (inactive)
40 | CC1(C)CCc2cc(S(=O)(=O)N3CCN(c4nc(-c5cccs5)nc5ccccc45)CC3)ccc2O1 | 1.13 µM (active) | –
